For 20 compounds, growth inhibition results are on record in PubChem BioAssay (NCI).

Experiment [1] can be described thus: NCI Yeast Anticancer Drug Screen. Data for the rad50 strain (AID 155).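 Note: 0% = growth of vehicle-only cultures of the same strain.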 As to conditions: S. cerevisiae rad50 strain growth inhibition; at 50.0 µM; hits give high values. The gist of the method: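 Compounds were tested on a yeast strain with an engineered DNA damage repair alteration; the reported value is growth inhibition normalised to vehicle treatment.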
Experiment [2] can be described thus: NCI Yeast Anticancer Drug Screen. Data for the mec2-1 strain (AID 157). As to conditions: S. cerevisiae mec2-1 strain, at 50.0 µM, hits give high values. The gist of the method: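 Strain: mec2-1 (DNA repair/cell cycle alteration). Compound exposure, then growth measured; inhibition expressed relative to vehicle.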
Experiment [3] in a line: NCI Yeast Anticancer Drug Screen. Data for the sgs1 mgt1 strain (AID 161).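 Note: 0% = growth of cultures given vehicle only.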 As to conditions: S. cerevisiae sgs1 mgt1 strain, at 50.0 µM, hits give high values. The gist of the method: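 Test agents were incubated with a DNA-repair-mutant yeast strain. Growth was then read and compared against vehicle-treated controls.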
The nature of experiment [4]: NCI Yeast Anticancer Drug Screen. Data for the cln2 rad14 strain (AID 165).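 Note: 0% = growth equal to vehicle treated cultures.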 Conditions: S. cerevisiae cln2 rad14 strain, at 50.0 µM, hits give high values. In a few lines: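 Compounds are applied to the cln2 rad14 yeast strain, and growth is then compared with that of vehicle-treated cultures to give inhibition.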
Experiment [5] is described as follows: NCI Yeast Anticancer Drug Screen. Data for the bub3 strain (AID 167). Conditions: S. cerevisiae bub3 mutant strain, at 50.0 µM, hits give high values. The gist of the method:
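Growth of a checkpoint-deficient yeast mutant is measured after compound exposure. Values represent inhibition relative to vehicle.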

Experiment [6] in a line: NCI Yeast Anticancer Drug Screen. Data for the mlh1 rad18 strain (AID 175). As to conditions: S. cerevisiae mlh1 rad18 strain growth inhibition; at 50.0 µM; hits give high values. The gist of the method: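 Read-out is yeast growth inhibition, calculated against vehicle-only controls. The compound was applied to a strain engineered with DNA damage repair alterations.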

The panel holds about 79,000 compounds, 15% with a hit somewhere; the sample as a whole holds those more often. A number with no mark means an inactive call. The source made the active and inactive calls. Cut-off read from the data, not from the text of the source: active = growth inhibition above about 70%; inactive = the rest.

Turning to `CCc1ccc(OC/C=C(\C)CCC2OC2(C)CC)cc1` (stereo not given), the growth inhibition in experiment [1] is -4.15%; in experiment [2], 4.5%; in experiment [3], 19.8%; in experiment [4], 4%; in experiment [5], 32%; in experiment [6], -2.8%.

In the case of `O=C(O)c1c(Cl)ccc([N+](=O)[O-])c1Cl`, the growth inhibition in experiment [1] is -4.45%; in experiment [2] it was -24.2%; in experiment [3] it was -8.95%; in experiment [4], 8.8%; in experiment [5], -10.6%; in experiment [6], -1.45%.

For the compound `Clc1cccc(Cl)c1C1SCc2nc3ncccc3n21` (stereo not given), the growth inhibition in experiment [1] is 14.1%; in experiment [2] it was 16.6%; in experiment [3], 34.4%; in experiment [4] it was 16.9%; in experiment [5], 10.6%; in experiment [6] it was 0.4%.

`c1ccc2c(c1)nn1c3ccc4nonc4c3[n-][n+]21`: the growth inhibition was 1.2% in experiment [1]; -0.5% in experiment [2]; 25.9% in experiment [3]; 13.2% in experiment [4]; 31.4% in experiment [5]; -11.4% in experiment [6].

Regarding `CC1=C(CCC(C)CO)O[C@H]2C[C@H]3[C@@H]4CC[C@H]5C[C@@H](O)CC[C@]5(C)[C@H]4CC(=O)[C@]3(C)[C@@H]12` (stereo not given in full), the growth inhibition in experiment [1] was 64.3%; in experiment [2], 28.6%; in experiment [3], 84% (active); in experiment [4], 38.4%; in experiment [5] it was 67.3%; in experiment [6] it was 70.8% (active).

For `COc1ccc(COC(=O)NC2CCCCC2)cc1OC`, the growth inhibition in experiment [1] is 2.5%; in experiment [2] it was 19.9%; in experiment [3], 25.1%; in experiment [4], -9.95%; in experiment [5], 37%; in experiment [6] it was 45.9%.

With `O=[N+]([O-])C(=C(N1CCCCC1)N1CCCCC1)/C(Cl)=C(\Cl)Br`, the growth inhibition is -31.5% in experiment [1]; 11.2% in experiment [2]; 2.7% in experiment [3]; -2% in experiment [4]; -7.15% in experiment [5]; -1.45% in experiment [6].

Regarding `CSc1ccc(NC(=O)Nc2ccccc2F)cc1`, the growth inhibition in experiment [1] was -7.65%; in experiment [2], 19.1%; in experiment [3] it was 17.2%; in experiment [4], -20.5%; in experiment [5], 39.5%; in experiment [6], -9.15%.

Consider `CCCCCCCCCCCCCC(=O)N(CCCCCCCCC)CC(O)C(O)C(OC1OC(CO)C(O)C(O)C1O)C(O)CO` (stereo not given), for which the growth inhibition in experiment [1] is -13.8%; in experiment [2] it was -41.4%; in experiment [3] it was -17.4%; in experiment [4], -28.4%; in experiment [5] it was -49.1%; in experiment [6], -56.5%.

`COc1ccc2cc(C(C)C(=O)N3C(=O)OCC3(C)C)ccc2c1` (stereo not given): the growth inhibition in experiment [1] is 19.4%; in experiment [2] it was -11.3%; in experiment [3], 30.4%; in experiment [4], -13.7%; in experiment [5] it was -8.75%; in experiment [6], 9.95%.

Turning to `O=C1CCC2CCC1C2` (stereo not given), the growth inhibition in experiment [1] was 10.1%; in experiment [2] it was -16.6%; in experiment [3], -41.3%; in experiment [4] it was 15.8%; in experiment [5], -36.7%; in experiment [6], -28.3%.

With `O=c1[nH]c2cc(Cl)c([N+](=O)[O-])cc2c2ccc(Cl)cc12`, the growth inhibition is 3.15% in experiment [1]; -7.7% in experiment [2]; -1.6% in experiment [3]; -10.7% in experiment [4]; 3.1% in experiment [5]; 8.05% in experiment [6].

Take `C/C(N=NC(=S)N1CCCCC1C)=C1\C=CC=CN1O` (stereo not given): the growth inhibition in experiment [1] was 49.2%; in experiment [2], 4.25%; in experiment [3], 54.7%; in experiment [4], 89.4% (active); in experiment [5] it was 20.1%; in experiment [6], 20.6%.

Consider `O=C1OC(=O)C2C3C=CC(C4C=C(C5CC5)C43)C12` (stereo not given), for which the growth inhibition was 9.8% in experiment [1]; -4.05% in experiment [2]; -4.1% in experiment [3]; -22.9% in experiment [4]; -5.5% in experiment [5]; 5.2% in experiment [6].

`CC(O)(CNS(=O)(=O)c1ccccc1)c1ccccc1` (stereo not given): the growth inhibition was 14.2% in experiment [1]; 8.8% in experiment [2]; 0.6% in experiment [3]; -36.9% in experiment [4]; -31.2% in experiment [5]; -16.6% in experiment [6].

Consider `FC(F)(F)C(Cl)=C(Cl)Cl`, for which the growth inhibition was -1.8% in experiment [1]; -38.5% in experiment [2]; 14.5% in experiment [3]; 20.1% in experiment [4]; -13.7% in experiment [5]; -1.75% in experiment [6].

With `O=C(CCCl)NNC1=NCCCN1`, the growth inhibition was 2.5% in experiment [1]; -14.3% in experiment [2]; -15.4% in experiment [3]; 23.2% in experiment [4]; -4.35% in experiment [5]; -0.05% in experiment [6].

Consider `N#CSC1CCCCC1SC#N` (stereo not given), for which the growth inhibition in experiment [1] is 11.3%; in experiment [2], 5.8%; in experiment [3] it was 7.35%; in experiment [4] it was -13.7%; in experiment [5], -2.55%; in experiment [6], 5.6%.

Take `Clc1ccccc1-c1c2ccccc2cc2c1ccc1ccccc12`: the growth inhibition in experiment [1] is -12.1%; in experiment [2], -14.5%; in experiment [3] it was -7.75%; in experiment [4] it was -0.85%; in experiment [5], 5.45%; in experiment [6] it was -4.7%.

As to `CC1CCC(C(C)C)C(OC2(c3ccccc3)OC(=O)c3ccccc32)C1` (stereo not given), the growth inhibition in experiment [1] is 23.7%; in experiment [2], -5.7%; in experiment [3], 15.4%; in experiment [4], 8.55%; in experiment [5], 8.65%; in experiment [6], 16.4%.
